# According to article PMC9911399, “Two distinct binding modes provide the RNA-binding protein RbFox with extraordinary sequence specificity”:
# Substitutions are numbered along the chain they refer to; changes in the protein carry UniProt numbers. Over roughly 16,000 sequences, “ka relative to ugcaugu” has its median near 0.096; the highest 2% begin near 0.35. The full list was thinned out, with the highest values kept by preference.
# T1: RBFOX1 RRM RbFoxmut (Fox-RRM*) (Homo sapiens, UniProt Q9NWB1 109-208, R118D;E147R;N151S;E152T)
# T1 sequence: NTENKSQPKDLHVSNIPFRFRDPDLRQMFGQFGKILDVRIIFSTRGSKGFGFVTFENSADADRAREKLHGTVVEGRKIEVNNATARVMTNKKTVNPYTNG
# B1: UCUUCUA (DNA:RNA)
# RNA: GGGAGACCGGAAUUCAGAUUGUCCUCUUCUAUUAAAUCCCGUCGUAGCCACCA
# DNA 1: CAATCTGAATTCCGGTCTCCC
# DNA 2: TGGTGGCTACGACGGGATT
# B2: CCUCCAG (DNA:RNA)
# RNA: B1 RNA with U25C, U28C, U30A, A31G
# DNA 1: CAATCTGAATTCCGGTCTCCC
# DNA 2: TGGTGGCTACGACGGGATT
# B3: GAACAGU (DNA:RNA)
# RNA: GGGAGACCGGAAUUCAGAUUGUCCGAACAGUUUAAAUCCCGUCGUAGCCACCA
# DNA 1: CAATCTGAATTCCGGTCTCCC
# DNA 2: TGGTGGCTACGACGGGATT
# B4: ACGUGUG (DNA:RNA)
# RNA: B1 RNA with U25A, U27G, C29G, A31G
# DNA 1: CAATCTGAATTCCGGTCTCCC
# DNA 2: TGGTGGCTACGACGGGATT
# B5: CCCUACC (DNA:RNA)
# RNA: B1 RNA with U25C, U27C, C29A, U30C, A31C
# DNA 1: CAATCTGAATTCCGGTCTCCC
# DNA 2: TGGTGGCTACGACGGGATT
# B6: UAUCCCC (DNA:RNA)
# RNA: B1 RNA with C26A, U28C, U30C, A31C
# DNA 1: CAATCTGAATTCCGGTCTCCC
# DNA 2: TGGTGGCTACGACGGGATT
# B7: AUUUAGC (DNA:RNA)
# RNA: B3 RNA with G25A, A26U, A27U, C28U, U31C
# DNA 1: CAATCTGAATTCCGGTCTCCC
# DNA 2: TGGTGGCTACGACGGGATT
# B8: CCCGUAG (DNA:RNA)
# RNA: B1 RNA with U25C, U27C, U28G, C29U, U30A, A31G
# DNA 1: CAATCTGAATTCCGGTCTCCC
# DNA 2: TGGTGGCTACGACGGGATT
# B9: CCUGGAG (DNA:RNA)
# RNA: B1 RNA with U25C, U28G, C29G, U30A, A31G
# DNA 1: CAATCTGAATTCCGGTCTCCC
# DNA 2: TGGTGGCTACGACGGGATT
# B10: GCAGUAG (DNA:RNA)
# RNA: B3 RNA with A26C, C28G, A29U, G30A, U31G
# DNA 1: CAATCTGAATTCCGGTCTCCC
# DNA 2: TGGTGGCTACGACGGGATT
# B11: CAGGUCU (DNA:RNA)
# RNA: B3 RNA with G25C, A27G, C28G, A29U, G30C
# DNA 1: CAATCTGAATTCCGGTCTCCC
# DNA 2: TGGTGGCTACGACGGGATT
# B12: CAUUAAC (DNA:RNA)
# RNA: B3 RNA with G25C, A27U, C28U, G30A, U31C
# DNA 1: CAATCTGAATTCCGGTCTCCC
# DNA 2: TGGTGGCTACGACGGGATT
# B13: UGCGUCC (DNA:RNA)
# RNA: B1 RNA with C26G, U27C, U28G, C29U, U30C, A31C
# DNA 1: CAATCTGAATTCCGGTCTCCC
# DNA 2: TGGTGGCTACGACGGGATT
# B14: UGCAUCG (DNA:RNA)
# RNA: B1 RNA with C26G, U27C, U28A, C29U, U30C, A31G
# DNA 1: CAATCTGAATTCCGGTCTCCC
# DNA 2: TGGTGGCTACGACGGGATT
# B15: UGCAUAG (DNA:RNA)
# RNA: B1 RNA with C26G, U27C, U28A, C29U, U30A, A31G
# DNA 1: CAATCTGAATTCCGGTCTCCC
# DNA 2: TGGTGGCTACGACGGGATT
# B16: UGCAUGC (DNA:RNA)
# RNA: B3 RNA with G25U, A26G, A27C, C28A, A29U, U31C
# DNA 1: CAATCTGAATTCCGGTCTCCC
# DNA 2: TGGTGGCTACGACGGGATT
# B17: UGCACCC (DNA:RNA)
# RNA: B1 RNA with C26G, U27C, U28A, U30C, A31C
# DNA 1: CAATCTGAATTCCGGTCTCCC
# DNA 2: TGGTGGCTACGACGGGATT
# B18: UGCAUUC (DNA:RNA)
# RNA: B1 RNA with C26G, U27C, U28A, C29U, A31C
# DNA 1: CAATCTGAATTCCGGTCTCCC
# DNA 2: TGGTGGCTACGACGGGATT
# B19: UGCAUAC (DNA:RNA)
# RNA: B1 RNA with C26G, U27C, U28A, C29U, U30A, A31C
# DNA 1: CAATCTGAATTCCGGTCTCCC
# DNA 2: TGGTGGCTACGACGGGATT
# Biological target: T1, RBFOX1 RRM RbFoxmut (Fox-RRM*)
# Assay: EMSA; HiTS-Eq, 1 nM pool, 10 min; buffer printed only for the single-RNA assays: 10 mM Tris pH 7.5, 150 mM NaCl, 3.4 mM EDTA, 0.001% NP-40, 30 C
# Conditions: tags: His6 N-terminal (pET28a); label: 5' 32P
# Outline: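 These values rest on relative association constants, computed from read-count changes of each RNA species versus the control reaction and normalised to the cognate motif. Reads came from free RNA recovered by 8% native PAGE after purified RbFox RRM (wild type or mutant) at increasing concentrations was equilibrated for 10 min in 50 µL with 1 nM of a 5′-radiolabelled pool with 7 randomized nucleotides and DNA-annealed flanks.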
row,Binder,binding signal
1,B1,0.0886 KA relative to UGCAUGU
2,B2,0.101 KA relative to UGCAUGU
3,B3,0.0727 KA relative to UGCAUGU
4,B4,0.203 KA relative to UGCAUGU
5,B5,0.0909 KA relative to UGCAUGU
6,B6,0.0611 KA relative to UGCAUGU
7,B7,0.134 KA relative to UGCAUGU
8,B8,0.101 KA relative to UGCAUGU
9,B9,0.113 KA relative to UGCAUGU
10,B10,0.122 KA relative to UGCAUGU
11,B11,0.0783 KA relative to UGCAUGU
12,B12,0.113 KA relative to UGCAUGU
13,B13,0.091 KA relative to UGCAUGU
14,B14,0.922 KA relative to UGCAUGU
15,B15,0.146 KA relative to UGCAUGU
16,B16,1.29 KA relative to UGCAUGU
17,B17,0.127 KA relative to UGCAUGU
18,B18,0.13 KA relative to UGCAUGU
19,B19,0.161 KA relative to UGCAUGU
